# Bioassay records as filed in PubChem BioAssay.
# Shown are actives, neighbours in structure and some others; about 1.2% of the full set was active somewhere.
# MmCpn inh = blocks the Methanococcus maripaludis chaperonin Mm-Cpn; Potency, µM (series often up to 76.9 µM), inactives show at the highest dose activity, negative = inhibition, usual class: inhibitors; purified Mm-Cpn ATPase, ADP Transcreener TR-FRET; 330,000 compounds, 0.031% hits; active = well fitted inhibition curve with a large enough effect; inconclusive = small, poorly fitted or top-dose-only effect; note: potency is the fitted concentration of half-maximal effect; % is set by controls: 0 for no effect and ±100 for the full control effect; nearly all actives have a fitted effect of over 80% in size
#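 25 nM Mm-CPN + cpd, 10 min 37°C; + 10 uM ATP, 30 min 37°C; buffer 30 mM Tris pH 7.4, 100 mM KCl, 5 mM MgCl2, 1 mM DTT; Transcreener ADP HTRF detection 30 min RT.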
# gsp antag = antagonizes gsp, the McCune-Albright syndrome mutation | gsp-mutant cells, cAMP HTRF, 30 min | Potency, µM (titrated, usually from 76.9 µM), for the others: at the highest dose activity change, negative = inhibition, hits mostly inhibitors | 340,000 compounds, 0.4% hits | AID 624288; calls by dose curve; cell line not stated here;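 note: intracellular cAMP measured with PDE inhibitor Ro 20-1724 present during compound exposure; potency is the fitted concentration of half-maximal effect; % is set by controls: 0 for no effect and ±100 for the full control effect; nearly all actives have a fitted effect of over 65% in size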
#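 HTRF cAMP read-out (cAMP-d2 plus anti-cAMP antibody-K in lysis buffer, 30 min RT). Before lysis, cells are exposed to compounds with […] for 30 min at 37C in DPBS containing Ca/Mg, BSA and Tween 20.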
# TSHR antag = blocks TSH signaling through the human TSH receptor; TSHR-expressing cells, TSH-stimulated cAMP HTRF, 2 h; stronger effect = lower value; activity change, negative = inhibition, % at 11.5 µM; 330,000 compounds, 0.2% hits; AID 504810;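 active = activity change below a set negative limit, meaning inhibition stronger than a set level, cut at about -70% in these data; inconclusive = activity change between two set negative limits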; note: % is set by controls: 0 for no effect and ±100 for the full control effect
# Target sequence (P16473 whole entry, looked up): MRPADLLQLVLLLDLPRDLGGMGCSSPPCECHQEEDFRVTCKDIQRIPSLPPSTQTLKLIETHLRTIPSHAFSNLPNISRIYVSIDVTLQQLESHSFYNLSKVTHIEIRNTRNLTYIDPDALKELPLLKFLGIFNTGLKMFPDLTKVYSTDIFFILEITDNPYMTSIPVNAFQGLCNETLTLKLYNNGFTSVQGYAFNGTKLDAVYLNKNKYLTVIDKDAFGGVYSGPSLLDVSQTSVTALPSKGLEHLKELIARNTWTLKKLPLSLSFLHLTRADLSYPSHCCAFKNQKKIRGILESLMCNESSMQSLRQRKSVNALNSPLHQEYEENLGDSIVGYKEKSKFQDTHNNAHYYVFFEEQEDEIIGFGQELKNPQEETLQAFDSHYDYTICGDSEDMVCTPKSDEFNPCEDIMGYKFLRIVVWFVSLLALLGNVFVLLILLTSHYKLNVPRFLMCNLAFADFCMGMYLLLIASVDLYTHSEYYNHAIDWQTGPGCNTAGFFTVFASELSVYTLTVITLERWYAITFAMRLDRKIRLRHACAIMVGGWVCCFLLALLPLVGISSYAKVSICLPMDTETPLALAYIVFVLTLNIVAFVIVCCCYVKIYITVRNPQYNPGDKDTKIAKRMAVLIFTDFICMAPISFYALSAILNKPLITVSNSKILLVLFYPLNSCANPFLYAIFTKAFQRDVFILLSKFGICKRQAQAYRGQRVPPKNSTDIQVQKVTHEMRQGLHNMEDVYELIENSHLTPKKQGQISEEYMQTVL
#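 Freshly harvested TSHR cells receive pin-tooled compound, then EC80 TSH at 4nM final. After 2 hours at 37 deg C, antibody in lysis buffer and cAMP-d2 are added; 30 minutes at ambient temperature precede the HTRF read.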
# gsp ag = activates gsp, the McCune-Albright syndrome mutation | gsp mutant cells, cAMP HTRF, 30 min | Potency, µM (top dose mostly 76.9 µM), for inactives: top-dose activation (cAMP increase), actives largely listed as activators | 340,000 compounds, 0.13% hits | AID 624287; active = well fitted activation curve with a large enough effect; inconclusive = small, poorly fitted or top-dose-only effect, or another doubt; inactive = no such curve, though single readings can be large or run the other way; cell line not stated here;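 note: phosphodiesterase inhibitor Ro 20-1724 added with compounds to block cAMP breakdown; potency is the fitted concentration of half-maximal effect; nearly all actives have a fitted effect of over 60% in size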
#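 Cells in DMEM/10% FBS with G418 were pretreated with compounds in DMSO plus […] (300 uM stock) for 30 min at 37C. cAMP was measured by HTRF (cAMP-d2 plus anti-cAMP antibody-K) after 30 min at room temperature.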
# uPA generation = inhibitors of cell surface uPA generation | 330,000 compounds, 0.31% hits | cell surface uPA generation assay, qHTS | Potency, µM (highest dose often 38.3 µM), without a hit: top-dose activity change, negative = inhibition, actives largely listed as inhibitors; active = well fitted inhibition curve with a large enough effect; inconclusive = small, poorly fitted or top-dose-only effect; inactive = no such curve, though single readings can be large or run the other way; tested in mouse RAW 264.7 cells; note: potency is the fitted concentration of half-maximal effect; % is set by controls: 0 for no effect and ±100 for the full control effect; nearly all actives have a fitted effect of over 55% in size
# CCT modulator = modulators of cytosolic chaperonin (CCT/TRiC) activity. 360,000 compounds, 0.3% hits. purified chaperonin ATPase assay, HTRF ADP detection, 30 min. activity change, % (test concentration not listed), hits read low; in the data active = activity change below about -30%; note: % is set by controls: 0 for no effect and ±100 for the full control effect
#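 TRiC (40 or 20 nM final, by batch activity) in 30 mM Tris pH 7.4, 100 mM KCl, 5 mM MgCl2, 1 mM DTT was treated with compound at 76 uM single dose, then 10 uM ATP, 30 min at 37 °C. ADP was read by HTRF Transcreener.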
# An asterisk follows results filed as active; ? = inconclusive; · = not tested or not shown; [ ] = another dose, or the depositor's remark.
SMILES,MmCpn inh,gsp antag,TSHR antag,gsp ag,uPA generation,CCT modulator
CCN1CCN(c2ccc(NC(=O)c3cc4ccccc4cc3OC)cc2C)CC1,2%,-1%,3,0%,11µM*,-6
CCN(CC)C(=O)Cn1c(=O)n(-c2ccccc2)c(=O)c2sccc21,2%,-8%,-81*,0%,25%,-1
CC(=O)/C(N=Nc1c(C)n(C)n(-c2ccccc2)c1=O)=C(\C)O,1%,2%,-3,11µM*,1%,-3
Cc1ncc(C[n+]2csc(C)c2C)c(N)n1,0%,12%,-2,13%[15.4 µM],4%,-4
CCCc1nnc(SCC(=O)O)n1/N=C/c1ccc2c(c1)OCO2,1%,3%,12,3%,2%,-63*
CC(=O)Nc1ccc2c3c(cccc13)C(=O)N(c1ccccc1)C2=O,-1%,-8%,-5,35µM*,0%,-4
Cc1cccc(NC(=S)N(CCc2nc3cc(C)c(C)cc3[nH]2)Cc2cccnc2)c1,3%,-3%,1,-18%,-2%,3
FC(F)(F)c1ccccc1NC(=S)N1CCCC1,-1%,-15%,12,-10%[15.4 µM],-5%,-38*
CCOc1ccccc1NC(=O)c1nc(S(=O)(=O)Cc2ccccc2)ncc1Cl,-2%,17%,-75*,-49%,3.2µM*,-2
CCC(=O)N1CCc2cc(S(=O)(=O)CCC(=O)Nc3nc(C)cs3)ccc21,0%,10%,7,-15%,-1%,0
O=C(Nc1cccc(Cl)c1)Nc1ccccc1C(=O)O,2%,-4%,-12,-3%,8.9µM*,1
CCN(CC)C(=O)CSc1nc2cccnc2n1-c1ccccc1OC,?,7%,7,12%,5%,2
COc1ccc(-c2cc(C(F)F)n3ncc(C(=O)N4CCCCC4)c3n2)cc1,0%,1%,-7,15%,-11%,0
Cc1cccc(-n2c(=S)[nH]c3c(oc4ccccc43)c2=O)c1,-3%,2%,26,14µM*,-2%,-2
O=C(Cn1cc2c(n1)CCCC2)NCCCN1CCN(c2ccccc2F)CC1,1%,9%,-7,-21%,8%,-46*
COc1ccc2cc(S(=O)(=O)c3ccccc3)c(=O)oc2c1,-7%,0%,21,8%,?,-1
COc1cc(O)c(C(=O)/C=C/c2ccccc2)c(OC)c1,-3%,?,-8,·,8.9µM*,0
O=c1cc(Cl)[nH]c(=O)n1CCNc1ncc(C(F)(F)F)cc1Cl,-5%,-2%[15.4 µM],-1,5%,-5%,0
Cc1c(Cl)cccc1NC(=O)N1CCCN(c2nc(-c3ccccc3)ns2)CC1,-2%,?,-31,?,-2%,0
NS(=O)(=O)c1ccc(NC(=O)COC(=O)CCc2nc3ccccc3c(=O)[nH]2)cc1,2%,8%,8,-1%,6%,0
O=C(NNC(=S)Nc1ccc(Cl)cc1)c1cccs1,-2%,-9%,4,-2%,-6%,-71*
Oc1ccccc1N=Cc1c(O)ccc2oc3c(c12)CCCC3,-1%,-5%,8,1%,4.5µM*,-1
O=C(OCCc1cc2ccccc2c(=O)o1)c1ccccc1C(F)(F)F,1%,-20%,-71*,-33%,-7%,-3
CCCCn1c(N)c(N(CC(C)C)C(=O)c2cccc(S(=O)(=O)N3CCCCCC3)c2)c(=O)[nH]c1=O,-9%,-6%,7,6%,-2%,-81*
CCOc1cnn(-c2cc(Oc3ccc(C)cc3)ncn2)c(=O)c1Cl,1%,3%,-11,-1%,0%,1
SMILES,MmCpn inh,gsp antag,TSHR antag,gsp ag,uPA generation,CCT modulator
C/C(=N\Nc1ccc(S(=O)(=O)Nc2ccc(Cl)cc2)cc1[N+](=O)[O-])c1ccc(N2CCOCC2)cc1,1%,9%,2,14%[15.4 µM],-1%,-5
CCCCn1c(-c2nonc2N)nc2ccccc21,-1%,?,-4,2%,-2%,-5
Cc1cc(OCC(O)CN(CCO)CCO)ccc1Cl (centres undefined),1%,3%,22,-20%,2%,-2
COc1cc(CNCc2cccc3ccccc23)cc(OC)c1,-1%,50µM*,-7,-13%,16%,0
COc1ccc(-c2c3c([nH]c(=S)c2C#N)CCC3)cc1,-5%,17%,12,4.5µM*,-4%,-1
CCOc1ccccc1CN1CCN(Cc2cn(C)nc2-c2ccccc2)CC1CCO (centres undefined),0%,3%,-3,2%,-3%,0
COC(=O)[C@@H]1C[C@]2(OC(=O)c3ccccc3)C=CC(=O)C[C@@H]2N1C(=O)OCc1ccccc1,-2%,3%,-6,·,3.2µM*,-3
CSCC[C@H](NC(=O)c1cc([N+](=O)[O-])ccc1Cl)c1nc2ccccc2[nH]1,-2%,-6%,3,1%,1%,0
O=C(COC(=O)CCC(=O)c1ccccc1)NCCc1ccccc1,1%,-4%,1,-5%[15.4 µM],-4%,3
COc1ccc(C)cc1N=Nc1ccc(O)c2ncccc12,2%,15%,-4,-37%,3.5µM*,3
Cc1ccc(NC(=O)Nc2nnc(-c3ccncc3)s2)cc1C,-12%,45µM*,-19,-1%,-2%,-2
Cn1cc(-c2cnc3c(NC=O)cc(-c4cccc(C(F)(F)F)c4)cn23)cn1,·,·,·,·,·,-1
CCOc1cc(N2CCOCC2)c(OCC)cc1NC(=O)c1ccc(S(C)(=O)=O)cc1,-1%,-13%,-8,-17%[15.4 µM],-5%,2
CCC(=O)NC(Nc1sc2c(c1C(=O)OC)CCC2)C(Cl)(Cl)Cl (centres undefined),-2%,-36%,-72*,1%,3%,-7
O=C(Nc1ccc(Cl)cc1)c1cncs1,0%,50µM*,-5,6%[15.4 µM],1%,-3
Cc1[nH]c2ccccc2c1C(=O)CCl,0%,0%,5,7%,8.9µM*,0
COc1ccc(-c2c(-c3ccccc3OC)sc3ccccc23)cc1OC,35µM*,-7%,-20,18%,-15%,2
Cn1c(=O)c2c([nH]c(=S)n2Cc2ccc(Cl)cc2)n(C)c1=O,-9%,24%,-2,34%,1%,-84*
CCc1sc2nc(SCC(=O)Nc3cc(C)on3)n(-c3cccc(OC)c3)c(=O)c2c1C,-3%,-6%,15,3%,-3%,-36*
O=C(Cc1ccc(Br)cc1)NC1CCCc2ccccc21 (centres undefined),-1%,-14%,-24,22%,6%,1
O=C(NCCO)c1ccc2c3n(nc2c1)-c1ccc(Cl)cc1CO3,0%,-8%,12,·,?,1
Cc1nc2ccc(NC(=O)c3ccccc3)cc2s1,-1%,4%,8,31%,-10%,2
CCC1CCc2sc(C(=O)NCC(c3ccc(OC)cc3)N3CCOCC3)cc2C1 (centres undefined),1%,-10%,-4,4%,-14%,-2
